Data published in PubChem BioAssay (NCATS).
“And” between values parts separate entries of the source, which are not always exact repeats. Identical values can stand only once. Records with an inconclusive call do not appear. The source made the active and inactive calls. Calls come from the whole dose curve; as a rule, active = well fitted curve in the direction sought with a large enough effect; inconclusive = small, poorly fitted or top-dose-only effect, or another doubt; inactive = no such curve, though single readings can be large; an effect the other way counts as inactive or inconclusive.

Experiments:
Es-2 = assay: Primary qHTS to identify gynecologic anti-cancer compounds using libraries of approved drugs and bioactive compounds (AID 1345084); conditions: Gynecologic cancer cell panel viability, ATPlite luminescence, 48 h; series mostly up to 57.5 µM; note: nearly all actives have a fitted effect of over 55% in size
Outline: (§1)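 ATP-based viability (ATPlite), 1,000 cells/well, 16 h pre-incubation, 48 h compound at 37 C, 5% CO2, 15 min RT before read.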

HeLa = assay: as above; conditions: Gynecologic cancer cell panel viability, ATPlite luminescence, 48 h; series mostly up to 57.5 µM
Outline: as §1

Hek293T = assay: as above; conditions: Gynecologic cancer cell panel viability, ATPlite luminescence, 48 h, control line for the selectivity index; series mostly up to 57.5 µM
Outline: as §1

JEG-3 = assay: as above; conditions: Gynecologic cancer cell panel viability, ATPlite luminescence, 48 h; series mostly up to 57.5 µM
Outline: as §1

OV90 = assay: as above; conditions: Gynecologic cancer cell panel viability, ATPlite luminescence, 48 h; series mostly up to 57.5 µM
Outline: as §1

PA-1 = assay: as above; conditions: Gynecologic cancer cell panel viability, ATPlite luminescence, 48 h; series mostly up to 57.5 µM
Outline: as §1

SKOV3 = assay: as above; conditions: Gynecologic cancer cell panel viability, ATPlite luminescence, 48 h; series mostly up to 57.5 µM
Outline: as §1

Tov-21-G = assay: as above; conditions: Gynecologic cancer cell panel viability, ATPlite luminescence, 48 h; series mostly up to 57.5 µM
Outline: as §1

Tov112D = assay: as above; conditions: Gynecologic cancer cell panel viability, ATPlite luminescence, 48 h; series mostly up to 57.5 µM
Outline: as §1

[1] = Drug repurposing screens with cells derived from glioblastoma tumor samples (AID 1345199); conditions: GBM patient neurospheres viability, ATP luminescence, 48 h; note: nearly all actives have a fitted effect of over 40% in size
Outline: (§2)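 Four patient lines of CD133+ GBM neurospheres were screened at several concentrations; hits were retested in those lines plus three slower-growing GBM lines, using 48-hour treatment and ATP-based viability.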

astro = assay: as above; conditions: viability, ATP luminescence, 48 h; series mostly up to 45.9 µM
Outline: as §2

[2] = at 45.9 µM (top of the series), tumour line B
[3] = at 45.9 µM (top of the series), tumour line D
[4] = at 46 µM (top of the series), tumour line A
[5] = at 46.1 µM (top of the series), tumour line C
% is set by controls: 0 for no effect and ±100 for the full control effect.

OCCc1ccc(O[C@@H]2O[C@H](CO)[C@@H](O)[C@H](O)[C@H]2O)c(O)c1
inactive: Potency (Es-2) | Potency (HeLa) | Potency (Hek293T) | Potency (JEG-3) | Potency (OV90) | Potency (PA-1) | Potency (SKOV3) | Potency (Tov-21-G) | Potency (Tov112D)

CC1CCC2(NC1)OC1C(=O)C3C4CCC5CC(O[C@@H]6O[C@H](CO)[C@@H](O)[C@H](O)[C@H]6O[C@@H]6O[C@@H](C)[C@H](O)[C@@H](O)[C@H]6O)CCC5(C)C4CCC3(C)C1C2C (some centres undefined)
inactive: Potency (Es-2) | Potency (HeLa) | Potency (Hek293T) | Potency (JEG-3) | Potency (OV90) | Potency (PA-1) | Potency (SKOV3) | Potency (Tov-21-G) | Potency (Tov112D)

CC(=O)OC[C@@]12[C@H](O)C[C@@H](C)[C@]3(C[C@@H](c4ccoc4)OC3=O)[C@H]1C[C@H](O)C[C@]21CO1
inactive: Potency (Es-2) | Potency (HeLa) | Potency (Hek293T) | Potency (JEG-3) | Potency (OV90) | Potency (PA-1) | Potency (SKOV3) | Potency (Tov-21-G) | Potency (Tov112D)

Cc1ncc([N+](=O)[O-])n1CC(O)CN1CCOCC1 (centres undefined)
inactive: Potency (Es-2) | Potency (HeLa) | Potency (Hek293T) | Potency (JEG-3) | Potency (OV90) | Potency (PA-1) | Potency (SKOV3) | Potency (Tov-21-G) | Potency (Tov112D)

COc1cc(C2c3cc(O)c(OC)cc3CC(CO)C2CO)ccc1O (centres undefined)
inactive: Potency (Es-2) | Potency (HeLa) | Potency (Hek293T) | Potency (JEG-3) | Potency (OV90) | Potency (PA-1) | Potency (SKOV3) | Potency (Tov-21-G) | Potency (Tov112D)

CC1(C)CC[C@]2(C(=O)O[C@@H]3O[C@H](CO)[C@@H](O)[C@H](O)[C@H]3O)CC[C@]3(C)C(=CCC4[C@@]5(C)C[C@@H](O)[C@H](O)[C@@](C)(CO)C5CC[C@]43C)C2C1 (some centres undefined)
inactive: Potency (Es-2) | Potency (HeLa) | Potency (Hek293T) | Potency (JEG-3) | Potency (OV90) | Potency (PA-1) | Potency (SKOV3) | Potency (Tov-21-G) | Potency (Tov112D)

CCC(=O)N[C@@H]1Cc2ccccc2[C@H](c2ccccc2)C1
inactive: Potency (Es-2) | Potency (HeLa) | Potency (Hek293T) | Potency (JEG-3) | Potency (OV90) | Potency (PA-1) | Potency (SKOV3) | Potency (Tov-21-G) | Potency (Tov112D)

CN1Cc2c(N)cccc2C(c2ccccc2)C1 (centres undefined)
inactive: Potency (Es-2) | Potency (HeLa) | Potency (Hek293T) | Potency (JEG-3) | Potency (OV90) | Potency (PA-1) | Potency (SKOV3) | Potency (Tov-21-G) | Potency (Tov112D) | activity, negative = cell killing [1, 2] -10.9% | activity, negative = cell killing [1, 3] -22.4% | activity, negative = cell killing [1, 4] -25.6% | activity, negative = cell killing [1, 5] -16.4%

CC(=O)OC(C)OC(=O)C(C)c1ccc(-c2ccccc2)c(F)c1 (centres undefined)
inactive: Potency (Es-2) | Potency (HeLa) | Potency (Hek293T) | Potency (JEG-3) | Potency (OV90) | Potency (PA-1) | Potency (SKOV3) | Potency (Tov-21-G) | Potency (Tov112D) | activity, negative = cell killing [1, 2] 13.2% and -1.22% | activity, negative = cell killing [1, 3] 13.1% and -23.3% | activity, negative = cell killing [1, 4] -17.1% | activity, negative = cell killing [1, 5] 1.46% and -25.4% | Potency (astro)

CC(C)C1=CCC(C)(O)C(OC2OC(CO)C(O)C(O)C2O)C1 (centres undefined)
inactive: Potency (Es-2) | Potency (HeLa) | Potency (Hek293T) | Potency (JEG-3) | Potency (OV90) | Potency (PA-1) | Potency (SKOV3) | Potency (Tov-21-G) | Potency (Tov112D)

CCN(c1cc(C#CCN2CCOCC2)cc(C(=O)NCc2c(C)cc(C)[nH]c2=O)c1C)C1CCC(N(C)CCOC)CC1 (centres undefined)
inactive: Potency (Es-2) | Potency (HeLa) | Potency (Hek293T) | Potency (JEG-3) | Potency (OV90) | Potency (PA-1) | Potency (SKOV3) | Potency (Tov-21-G) | Potency (Tov112D)

Cn1c(=O)cc(N2CCCC(N)C2)n(Cc2ccccc2C#N)c1=O (centres undefined)
inactive: Potency (Es-2) | Potency (HeLa) | Potency (Hek293T) | Potency (JEG-3) | Potency (OV90) | Potency (PA-1) | Potency (SKOV3) | Potency (Tov112D)

C[C@@H]1C[C@H]2[C@@H]3CCC4=CC(=O)C=C[C@]4(C)[C@@]3(F)[C@@H](O)C[C@]2(C)[C@@]1(O)C(=O)COP(=O)(O)O
inactive: Potency (Es-2) | Potency (HeLa) | Potency (Hek293T) | Potency (JEG-3) | Potency (OV90) | Potency (PA-1) | Potency (SKOV3) | Potency (Tov-21-G) | Potency (Tov112D) | activity, negative = cell killing [1, 2] -3.61% | activity, negative = cell killing [1, 3] 1.29% | activity, negative = cell killing [1, 4] -0.902% | activity, negative = cell killing [1, 5] -0.678% | Potency (astro)

C[C@@H]1O[C@@H](O[C@H]2[C@H](O[C@H]3CC[C@@]4(C)C(CC[C@]5(C)C4CC=C4C6CC(C)(C)CC[C@]6(C(=O)O[C@@H]6O[C@H](CO[C@@H]7O[C@H](CO)[C@@H](O[C@@H]8O[C@@H](C)[C@H](O)[C@@H](O)[C@H]8O)[C@H](O)[C@H]7O)[C@@H](O)[C@H](O)[C@H]6O)CC[C@]45C)[C@]3(C)CO)OC[C@H](O)[C@@H]2O)[C@H](O)[C@H](O)[C@H]1O (some centres undefined)
inactive: activity change, negative = cytotoxicity (Es-2) 23.6% [at 6.55 µM] | activity change, negative = cytotoxicity (HeLa) -1.03% [at 6.55 µM] | activity change, negative = cytotoxicity (Hek293T) -5.22% [at 6.55 µM] | activity change, negative = cytotoxicity (JEG-3) -11.6% [at 6.55 µM] | activity change, negative = cytotoxicity (OV90) -14.8% [at 6.55 µM] | activity change, negative = cytotoxicity (PA-1) -4.46% [at 6.55 µM] | activity change, negative = cytotoxicity (SKOV3) -11.7% [at 6.55 µM] | activity change, negative = cytotoxicity (Tov-21-G) 8.28% [at 6.55 µM] | activity change, negative = cytotoxicity (Tov112D) -13.6% [at 6.55 µM]
